# Source: PubChem BioAssay AID504332 (National Center for Advancing Translational Sciences (NCATS), 2011)
# Values joined by “and” are separate entries in the source; they are usually repeats but may differ in a detail not shown here. Identical values can stand only once. Screen size: about 350,000 compounds; about 31,000 (8.9%) were called active. A call without a number means that no potency is given here. Inconclusive results (about 15%) are left out. Calls follow the shape of the dose curve; as a rule, active = well fitted inhibition curve with a large enough effect; inconclusive = small, poorly fitted or top-dose-only effect; inactive = no such curve, though single readings can be large or run the other way. The full list was thinned out, with actives kept by preference. A structure can be active in one record and inactive in another.
# Molecular target: Histone-lysine N-methyltransferase EHMT2 (Homo sapiens) (UniProt Q96KQ7)
# Sequence (Q96KQ7 913-1193 limits assumed): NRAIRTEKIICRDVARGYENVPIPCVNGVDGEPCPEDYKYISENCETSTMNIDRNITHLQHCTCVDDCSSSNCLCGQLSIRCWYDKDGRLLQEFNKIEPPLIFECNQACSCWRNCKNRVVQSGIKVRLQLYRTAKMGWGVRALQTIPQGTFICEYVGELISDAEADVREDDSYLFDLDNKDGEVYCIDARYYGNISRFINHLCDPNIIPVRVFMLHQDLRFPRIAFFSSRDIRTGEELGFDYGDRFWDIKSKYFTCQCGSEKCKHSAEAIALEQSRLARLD
# Assay: qHTS Assay for Inhibitors of Histone Lysine Methyltransferase G9a; also: nearly all actives have a fitted effect of over 75% in size
# Details: G9a H3K9 monomethylation, AlphaScreen, 2 h; series mostly up to 59 µM
# In short: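 Step 1: enzyme (final 20 nM) with compound, 15 min RT. Step 2: substrate peptide 500 nM and SAM 20 uM, 2 h RT. Step 3: anti-H3K9me1 antibody and AlphaScreen beads, 10 min, then plate read.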
# Potency is read from the fitted curve at half-maximal effect.
Compound,Potency,"activity, negative = inhibition"
O=c1c2ccccc2ncn1/N=C/c1ccccc1,inactive,
Cc1ccc(S(=O)(=O)N2CCC(C(=O)Nc3cc(C)ccc3C)CC2)cc1,inactive,
Cc1ccc(CN(C(=O)COc2ccc(Cl)cc2C)C2CCS(=O)(=O)C2)o1 (stereo unspecified),inactive,
Cc1cnc(NC(=O)c2ccc(Cl)nc2)s1,inactive,
COc1ccc(CCn2c(=N)c(C(=O)NCC3CCCO3)cc3c(=O)n4cccc(C)c4nc32)cc1OC (stereo unspecified),inactive,
CCN(CC)CCNc1ncnc2c1cnn2-c1cc(Cl)ccc1C,inactive,
COc1ccccc1CNC(=O)Cn1nc(C)c2nn(-c3ccc(Cl)cc3)c(C)c2c1=O,inactive,
COc1ccc(OC)c(-c2nc(C(N)=O)c3c(n2)n(-c2ccc4c(c2)OCO4)c(=O)n3C)c1,inactive,
O=C(COC(=O)c1c(Cl)cccc1Cl)Nc1cccc(S(=O)(=O)NC2=NCCCCC2)c1,,-0.124% [at 12.7 µM] (inactive)
O=C(COC(=O)c1ccccn1)NNC(=O)c1ccc([N+](=O)[O-])cc1,,6.96% [at 102 µM] (inactive)
O=C1NC(c2cccc(Cl)c2)Nc2ccccc21 (stereo unspecified),inactive,
O=C(c1cc(-c2ccc(F)cc2)on1)N1CCN(c2ccc(F)cc2)CC1,inactive,
Cc1nnc(SCc2cc(=O)c3cc(F)ccc3[nH]2)n1C,inactive,
O=C1c2ccccc2C(=O)C1c1ccccc1,inactive and 35.5 µM (active),
Cc1cccc(N2CCN(C(=O)c3ccc(Nc4nc5ccccc5n5nnnc45)cc3)CC2)c1C,inactive,
CCN(CC)CCn1c(=S)[nH]c2ncccc2c1=O,15.8 µM (active),
COc1ccc(S(=O)(=O)N2CCOC23CCN(S(=O)(=O)c2ccc([N+](=O)[O-])cc2)CC3)cc1,,-2.42% [at 0.501 µM] (inactive)
CCN(CC)c1ccc(NC(=O)CN2C(=O)c3cccnc3Oc3ccc(Cl)cc32)c(C)c1,2.82 µM (active),
COc1ccc(C2/C(=C(/O)c3ccccc3)C(=O)C(=O)N2C)c(OC)c1 (stereo unspecified),,-3.6% [at 0.501 µM] (inactive)
COc1cc2c(cc1O)[C@H](Cc1ccc(Oc3cc(C[C@@H]4NCCc5cc(OC)c(O)cc54)ccc3O)cc1)NCC2,12.6 µM (active),
Cc1ccccc1CN1CCC(CNC(=O)c2c(C)oc3ncnc(N4CCCCC4)c23)CC1,inactive,
COc1ccc(N2CCN(c3ccc([N+](=O)[O-])nc3)CC2)cc1,inactive,
CCCCn1c(N)c(N(CC(C)C)C(=O)c2ccc(-n3c(C)ccc3C)cc2)c(=O)[nH]c1=O,56.2 µM (active),
CCOC(=O)c1ccc(N2C(=O)CC(N3CC(C)OC(C)C3)C2=O)cc1 (stereo unspecified),inactive,
COc1ccc(N2C(=O)C3CCCN3C2c2cccc(OC)c2)cc1 (stereo unspecified),inactive,

Compound,Potency,"activity, negative = inhibition"
Cc1cc(NC(=O)CSC2=NS(=O)(=O)c3cc(Cl)ccc3N2)no1,inactive,
CCc1ccc(S(=O)(=O)Nc2cc3c(C(=O)OCc4ccccc4)c(C)oc3c3ccccc23)cc1,inactive,
CC1=C(C(=O)Nc2ccccc2)C(c2cccs2)C(C#N)=C(SCC#N)N1 (stereo unspecified),12.6 µM (active),
CCOc1ccccc1NC(=O)Cn1c(=O)n(Cc2ccccc2)c(=O)c2c(C)c(C(=O)N(C)C)sc21,inactive,
O=C(CSc1ccc(-c2ccc(-n3cccn3)cc2)nn1)Nc1ccc([N+](=O)[O-])cc1,15.8 µM (active),
CCN(CCO)C(=S)Nc1cc(C(=O)OC)ccc1C(=O)OC,inactive,
CN(C)S(=O)(=O)c1ccc(NC(=O)COC(=O)Cn2[nH]c(=O)c3ccccc3c2=O)cc1,,0.845% [at 102 µM] (inactive)
O=C(Nc1cccc([N+](=O)[O-])c1)Nc1ccc(Cl)cn1,inactive,
COc1ccccc1CN1CCC(CNC(=O)c2cnn(-c3cccc(Cl)c3)c2C2CCN(C(=O)OC(C)(C)C)CC2)CC1,inactive,
Cn1c(S(=O)(=O)O)nc2ccccc21,,-15% [at 102 µM] (inactive)
COc1ccc2c(CC(=O)OCC(=O)NC(N)=O)coc2c1,inactive,
COc1ccccc1N1CCN(C(=O)C2Cc3ccccc3CN2C(=O)c2ccco2)CC1 (stereo unspecified),inactive,
CN1CCN(c2ncc3c(n2)CC(c2ccccc2F)CC3=O)CC1 (stereo unspecified),inactive,
CCOc1ccc(N(CC)C(=O)C2CCN(S(=O)(=O)c3cccc4nonc34)CC2)cc1,inactive,
O=C(OCC(=O)N1CCCCCC1)c1cnc(Cl)c(Cl)c1,inactive,
CCN(CC)C(CNC(=O)CSc1nnnn1-c1cccc(F)c1)c1ccco1 (stereo unspecified),,5.11% [at 12.7 µM] (inactive)
Cn1c(SCC(=O)N/N=C/c2ccc(O)c(O)c2)nc2ccccc21,17.8 µM (active),
O=S(=O)(NC1CC1)c1ccc(Cl)cc1,,12.4% [at 102 µM] (inactive)
Cc1ccc(C(=O)N/C(=C/c2ccco2)C(=O)NCCc2c[nH]c3ccccc23)cc1C,inactive,
COc1ccccc1-n1ccnc(SCC(=O)NC2CCCCC2)c1=O,inactive,
CCOC(=O)c1c(C)oc2nc(C)nc(Nc3ccc(CC)cc3)c12,inactive,
Nc1ccc(Nc2ccccc2)cc1,4.47 µM (active),
Cc1cc2c(cc1C)N(C(=O)CN1C(=O)c3ccccc3C1=O)C(C)(C)c1ssc(=S)c1-2,28.2 µM (active),
O=C(Nc1ncccc1O)c1ccc(S(=O)(=O)N2CCCCCC2)cc1,inactive,
Cc1ccc(CNC(=O)c2cccc3c2C(=O)c2ccc(N4CCC(C)CC4)cc2S3(=O)=O)cc1,,6.64% [at 0.501 µM] (inactive)

Compound,Potency,"activity, negative = inhibition"
COC(=O)c1ccc(OC)c(Cn2c(=O)n(Cc3ccccc3)c(=O)c3c2c2cc(OC)ccc2n3C)c1,inactive,
Cc1ccc(C)c(N2CCN(C(=O)Cc3c(C(=O)O)c(C)cn3C)CC2)c1,inactive,
COc1ccc(OCC(=O)Nc2cccc(C(=O)OCc3cc(=O)n4nc(C)sc4n3)c2)cc1,inactive,
CCOc1ccc2nc(N3CCC(C(=O)Nc4cc(C)ccc4C)CC3)sc2c1,inactive,
COc1cccc(OCC(O)CN2CCN(CCO)CC2)c1 (stereo unspecified),inactive,
O=C1N/C(=C/c2cccs2)C(=O)N1Cc1ccc(F)cc1,inactive,
COc1ccc(Cc2nnc(SCC(=O)N(c3ccccc3)C(C)C)n(N)c2=O)cc1,inactive,
CCN(CCCNC(=O)c1c(C)oc2ncn(CC(C)C)c(=O)c12)Cc1ccccc1,inactive,
COc1ccc(CN(C)C(=O)c2cc(-c3ccc(C)cc3C)nc3ccccc23)c(OC)c1OC,inactive,
Clc1nc(NC2CCCC2)nc(N2CCOCC2)n1,inactive,
Cc1ccc(CNC(=O)CCNS(=O)(=O)c2ccc3c(c2)oc(=O)n3C)cc1,inactive,
CC(C)(C)N(Cc1ccccc1)C(=O)COC(=O)CCc1c[nH]c2ccccc12,14.1 µM (active),
CCCc1nnc(NC(=O)CCC(=O)NC2CC2)s1,inactive,
COc1cccc(CNC(=O)Cn2c(=O)c3cccn3c3ccc(F)cc32)c1OC,inactive,
O=C(Cc1ccccc1)N1CCN(S(=O)(=O)c2ccc([N+](=O)[O-])cc2)CC1,,0.141% [at 102 µM] (inactive)
CSc1ccc(CCNC(=O)c2cc(C)nc3c2c(C)nn3-c2cccc(F)c2)cc1,inactive,
CCc1ccc(NC(=O)c2nn(-c3ccc(C)cc3)c(=O)n(C)c2=O)cc1,inactive,
COc1ccc(C2NC(=O)c3ccccc3N2)cc1 (stereo unspecified),inactive,
Oc1cc2c(cc1O)CN(C(=S)NCCc1ccc(Cl)cc1)CCC2,3.55 µM (active) and 2 µM (active) and 4.74 µM (active),
O=C(NNC(=S)NCc1ccco1)C(c1ccccc1)c1ccccc1,,0.815% [at 102 µM] (inactive)
Cc1ccc2nc(-c3ccc(NC(=O)CN(C)S(=O)(=O)c4ccccc4)cc3)sc2c1,inactive,
CCc1nc(C)ccc1OCC(=O)N(CC)CC,28.2 µM (active),
O=C(COC(=O)Cn1[nH]c(=O)c2ccccc2c1=O)Nc1ncc(Cl)cc1Cl,56.2 µM (active),
CCOC(=O)N1CCN(C(=O)C2CCN(Cc3ccc(OC)cc3OC)CC2)CC1,7.94 µM (active),
CC(OC(=O)CNS(=O)(=O)/C=C/c1ccccc1)C(=O)Nc1ccc(S(=O)(=O)N2CCCC2)cc1 (stereo unspecified),10 µM (active),

Compound,Potency,"activity, negative = inhibition"
Cc1ccc(NNC(=O)c2cccs2)cc1Cl,8.91 µM (active),
Cc1cc(C)c(/C=C2\C(=O)Nc3ccccc32)[nH]1,4.47 µM (active) and 16.8 µM (active),-50.4% [at 12.7 µM] (inactive)
CCOc1ccc(NC(=O)CN(C)C(=O)CCSc2ccc(F)cc2)cc1OCC,,21% [at 12.7 µM] (inactive)
O=C(c1ccc(C(F)(F)F)cc1)N1CCC(c2nc(-c3ccc(S(=O)(=O)N4CCCC4)cc3)no2)CC1,inactive,
O=C1C(=O)N(CCCN2CCOCC2)C(c2ccc([N+](=O)[O-])cc2)/C1=C(\O)c1ccc2c(c1)OCCO2 (stereo unspecified),,-12.3% [at 0.0925 µM] (inactive)
CCOc1ccc(CCNC(=O)c2ccc3c(c2)sc2nc(-c4ccc(F)cc4)cn23)cc1OCC,inactive,
CC(=O)N1CCN(CC(c2ccccc2)c2ccccc2)CC1,,-30.3% [at 102 µM] (inactive)
CCN(CC)C(=O)c1sc(NC(=O)c2ccco2)c(C#N)c1C,inactive,
CC1CCCCC12NC(=O)N(CC(=O)OCC(=O)NCc1ccc(F)cc1)C2=O (stereo unspecified),inactive,
C/C=C(/C)C(=O)OC1Cc2c(ccc3ccc(=O)oc23)OC1(C)C (stereo unspecified),,25.6% [at 12.7 µM] (inactive)
COc1ccc(CNC(=O)COCc2cc(-c3cccs3)on2)cc1OC,inactive,
CCOC(=O)C(C)n1cnc2c(nnn2-c2ccc(F)cc2)c1=O (stereo unspecified),inactive,
COC(=O)c1cccc(Cn2nnc3sc4c(c3c2=O)CCC(C(C)(C)C)C4)c1 (stereo unspecified),inactive,
c1ccc(Nc2n[nH]nc2-c2ccccc2)cc1,inactive,
COc1ccc2c(CC(=O)Nc3nnc(C4CC4)s3)coc2c1,inactive,
Cc1ccc(Cl)cc1NC(=O)Cc1ccc(-n2c(C)nc3cccnc32)cc1,inactive,
COC(=O)c1cc(C(=O)OC)cc(N2C(=O)CC(N3CCN(c4ccccc4)CC3)C2=O)c1 (stereo unspecified),15.8 µM (active),
Cc1cc(OCC(=O)NCC2(N(C)C)CCCCC2)cc(C)c1Cl,inactive,
CCOCCCNC(=S)Nc1ccc2nc(N3CCN(CC)CC3)cc(C)c2c1,31.6 µM (active),
Nc1ccc(S(=O)(=O)NC(=O)c2ccccc2)cc1,inactive,
Cc1cccc(NC(=O)Cn2cc(S(=O)(=O)Cc3ccccc3Cl)c3ccccc32)c1,inactive,
COc1ccc(-c2nonc2NC(=O)c2oc3ccc(F)cc3c2C)cc1OC,,1.61% [at 102 µM] (inactive)
CCOC(=O)N1CCN(C(=O)C2CCN(S(=O)(=O)c3cc(Cl)ccc3OCC)CC2)CC1,inactive,
COc1ccccc1C(=O)Nc1c(C(=O)Nc2ccc(C)cc2)oc2ccccc12,inactive,
Cc1ccc(NC(=O)COC(=O)CNC(=O)c2ccc(Cl)cc2Cl)cc1S(=O)(=O)N1CCOCC1,50.1 µM (active),
